Sampled rows, rich in hits. Any-hit rate of the full collection: about 7.4%.
FLuc modulator: qHTS profiling assay for firefly luciferase inhibitor/activator using purifed enzyme and Km concentrations of substrates (counterscreen for miR-21 project); purified FLuc, Km substrates, luminescence inhibition; 360,000 compounds, 6.9% hits; Potency, µM (highest dose often 57.5 µM), without a hit: at the highest dose activity change, negative = inhibition, most hits filed as inhibitors; Luciferin 4-monooxygenase (Photinus pyralis), P08659;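 also: plate controls were vehicle for no effect and reference inhibitor for full effect; nearly all actives have a fitted effect of over 55% in size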
Target sequence (P08659 whole entry, looked up): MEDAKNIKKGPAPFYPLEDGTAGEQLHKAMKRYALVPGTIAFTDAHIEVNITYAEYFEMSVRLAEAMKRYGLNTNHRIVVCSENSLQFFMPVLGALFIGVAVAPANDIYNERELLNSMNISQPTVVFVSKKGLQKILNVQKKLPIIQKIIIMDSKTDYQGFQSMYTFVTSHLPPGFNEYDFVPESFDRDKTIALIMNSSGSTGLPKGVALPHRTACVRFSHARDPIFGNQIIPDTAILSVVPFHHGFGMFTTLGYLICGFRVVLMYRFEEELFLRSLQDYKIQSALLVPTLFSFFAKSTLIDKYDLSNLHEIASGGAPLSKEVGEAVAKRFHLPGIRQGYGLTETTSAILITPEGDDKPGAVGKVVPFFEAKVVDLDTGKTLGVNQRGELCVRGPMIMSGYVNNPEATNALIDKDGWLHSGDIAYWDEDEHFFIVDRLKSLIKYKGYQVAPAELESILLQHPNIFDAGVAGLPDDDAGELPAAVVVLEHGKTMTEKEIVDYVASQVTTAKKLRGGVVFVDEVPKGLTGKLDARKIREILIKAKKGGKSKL
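Purified P. pyralis luciferase (10nM final) with 10uM D-luciferin and 10uM ATP (Km levels) in 50mM Tris acetate pH 7.5, 10mM Mg acetate, 0.01% Tween-20, 0.05% BSA; qHTS 6-point titration, ~60 µM downward; luminescence read.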
NPC1 promoter act: qHTS Assay for NPC1 Promoter Activators | Huh7 NPC1 promoter luciferase reporter, 24 h | Potency, µM (series often up to 9.22 µM), inactives show at the top dose activation, most hits filed as activators | 320,000 compounds, 2.4% hits; also: % of control where 0% means no effect; nearly all actives have a fitted effect of over 60% in size
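Cells: Huh7 expressing luciferase under the NPC1 promoter, 1500/well. Seeded 2 h, compound added, incubated 24 h at 37 °C. Luciferase reagent, 10 min ambient, then luminescence.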
Luc counter: Counterscreen for Luciferase (Kinase-Glo TM) Inhibition | Potency, µM (top dose mostly 38.3 µM), inactives show at the highest dose activity change, negative = inhibition, hits mostly inhibitors | Kinase-Glo luciferase, ATP luminescence, 8 min | AID 1379, 2008 | Luciferin 4-monooxygenase (Photuris pensylvanica), Q27757 | 200,000 compounds, 0.28% hits; also: % is scaled to controls: 0 for no effect and ±100 for the full control effect; nearly all actives have a fitted effect of over 60% in size
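Light output from Kinase-Glo luciferase with luciferin and 10 uM ATP in 50 mM imidazole pH 7.2, KCl, MgCl2, Tween 20, BSA; compound pin-delivered, 8-min ambient incubation, then luminescence read.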
Rab9 promoter act: qHTS Assay for Rab9 Promoter Activators | 320,000 compounds, 2.8% hits | Potency, µM (top dose mostly 9.22 µM), without a hit: at the top dose activation, negative = inhibition, hits mostly activators | AID 485297, 2010 | Huh7 Rab9 promoter-luciferase reporter, luminescence, 24 h; also: % of control where 0% means no effect; nearly all actives have a fitted effect of over 60% in size
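Measured in stably transfected Huh7 cells bearing a Rab9 promoter–luciferase construct: 24 h compound treatment at 37 °C, followed by luminescence detection.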
SMN2 splice enh: qHTS Assay for Enhancers of SMN2 Splice Variant Expression; HEK293 SMN2-luciferase splicing reporter, luminescence, 30-36 h; Potency, µM (series often up to 46.1 µM), inactives show top-dose activity change, positive = activation, actives largely listed as activators; 210,000 compounds, 2.8% hits; AID 1458, 2008; also: % of control where 0% means no effect; nearly all actives have a fitted effect of over 55% in size
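HEK293 cells carry an SMN2 […]–luciferase reporter in which exon 7 inclusion puts luciferase in frame. Cells were plated 10-12 h before compound addition, then incubated 30-36 h at 37C. ONE-Glo luminescence was read; sodium butyrate at 4.5 mM final served as control.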
ELG1 genotoxic: qHTS screen for small molecules that induce genotoxicity in human embryonic kidney (HEK293T) cells expressing luciferase-tagged ELG1; Potency, µM (highest dose often 46 µM), inactives show at the top dose activity change, positive = activation, usual class: activators; 330,000 compounds, 1.3% hits; HEK293T ELG1-luciferase reporter, luminescence, 16 h; also: % of control where 0% means no effect; nearly all actives have a fitted effect of over 60% in size
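Cells (2,000/well) expressing the ELG1-luciferase fusion are dosed by pin tool and kept 16 hr at 37 °C, 5% CO2. Signal comes from ONE-Glo luciferase reagent after 30 min at room temperature.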
Active calls of the source: *; u = inconclusive; x = not tested or not shown; [ ] = dose if it differs, or a comment. Calls follow the shape of the dose curve; as a rule, active = well fitted curve in the direction sought with a large enough effect; inconclusive = small, poorly fitted or top-dose-only effect, or another doubt; inactive = no such curve, though single readings can be large; an effect the other way counts as inactive or inconclusive. Potency is read from the fitted curve at half-maximal effect.

SMILES	FLuc modulator	NPC1 promoter act	Luc counter	Rab9 promoter act	SMN2 splice enh	ELG1 genotoxic
Cc1ccc(NC(=O)N2CCCCCC2)cc1	15µM*	u	x	u	x	u
O=C(NCc1ccccc1F)C1CCCN(C(=O)N2CCOc3ccccc32)C1 (configuration not stated)	-1%	x	x	x	x	x
Cc1ccc2nc(SCc3nc4ccccc4c(=O)[nH]3)[nH]c2c1	9.5µM*	u	-2%	2.8µM*	22µM*	18%
COc1ccc(OC(=O)/C=C/c2ccc([N+](=O)[O-])cc2)cc1	7%	2%	x	-10%[1.84 µM]	x	-1%
O=C(NCCN1CCOCC1)c1cc(-c2ccccc2)on1	-3%	14%	1%	20%	-3%	18µM*
Brc1ccccc1-c1nnc(CSc2nnc3sc4ccccc4n23)o1	u	14%	-3%	4µM*	0%	7%
O=C(OCc1nc2ccccc2[nH]1)C12CC3CC(CC(C3)C1)C2	u	-5%	-1%	-5%	-11%	-3%
COc1cc(SC)ccc1C(=O)Nc1ccccc1C#N	u	-1%	2%	3%	13µM*	9.2µM*
O=C(Nc1ccccc1C(=O)O)c1cccc(NC(=O)c2ccc(Br)o2)c1	19µM*	-2%	3%	2%	4%	1%
NC(=O)N/N=C/c1cn(-c2ccccc2)nc1-c1cccnc1	9.5µM*	1%	x	-2%	x	6%
C=CCN=c1scc(-c2ccc(F)cc2)n1/N=C/c1ccccn1	13µM*	24%	1%	u	400%	22%
CCc1cccc(NC(=O)CCc2c(C)nc3c(c2C)c(=O)n(C)c(=O)n3C)c1	-9%	x	x	x	-16%	x
COc1ccc(-c2nc3ccccc3o2)cc1OC	11µM*	u	x	22%	x	u
COc1ccc(CCNC(=O)C(=O)NCC(c2ccco2)S(=O)(=O)c2cccs2)cc1 (configuration not stated)	-2%	x	x	x	x	x
Cc1ccc(C(=O)Nc2ccc(-c3csc(C)n3)cc2)cc1	u	2.2µM*	-6%	u	140%	u
COc1ccc2c(CNC3CCCCCC3)c(C(=O)O)n(Cc3ccc(C)cc3)c2c1	-5%	x	x	x	x	x
O=C(N/N=C/c1cccc2ccccc12)c1n[nH]c2c1CCCC2	-16%	-22%	-1%	-3%	10%	18%
Cc1cccc(NC(=O)c2ccccc2NC(=O)C2CCCCC2)c1C	17µM*	2%	-2%	-2%	-1%	u
O=C(O)/C=C/C(=O)Nc1ccc(Cl)c(C(=O)O)c1	-8%	10%	x	-1%	x	3%
COC(=O)c1ccccc1NC(=O)COC(=O)[C@H](C)NC(N)=O	3%	2%	x	3%	x	0%
NCC(=O)Nc1ccccc1	x	x	1%[7.66 µM]	x	5%[9.22 µM]	x
Oc1cccc2ccc(/C=C/c3c(F)cccc3Cl)nc12	3µM*	u	u	4µM*	25µM*	15µM*
CCOC(=O)C1(Cc2cccc(OC)c2)CCCN(S(=O)(=O)N(C)C)C1 (configuration not stated)	11%	-4%	x	1%	x	-7%
COc1ccc(-c2coc3cc(O)c(OC)cc3c2=O)cc1	u	26%	x	u	x	u
Cc1ccc(-c2ccc(SCC(=O)NC3CCCCC3)nn2)cc1	2.7µM*	u	x	28%	x	10%
SMILES	FLuc modulator	NPC1 promoter act	Luc counter	Rab9 promoter act	SMN2 splice enh	ELG1 genotoxic
Oc1ccc(COCc2ccc(F)cc2)c2cccnc12	u	-27%	x	-16%	x	x
O=C(N/N=C\c1ccc([N+](=O)[O-])s1)C1COc2ccccc2O1 (configuration not stated)	4%	u	x	1.1µM*	x	-14%
COc1ccc(CCNC(=O)c2ccc3c(c2)N(Cc2ccc(F)cc2)C(=O)c2ccccc2S3(=O)=O)cc1OC	1%	x	x	x	u	x
O=C(/C=C/c1ccco1)Nc1ccc(Cl)c(-c2nc3cc(Cl)ccc3o2)c1	-14%	x	x	x	-6%	x
O=C(COc1ccccc1Cl)Nc1ccccc1OCc1cc(=O)n2ccccc2n1	19µM*	x	x	x	x	x
Cc1ccc(C)c(OCc2cc(C(=O)N3CCC(N4CCCC(O)C4)CC3)no2)c1 (configuration not stated)	-1%	-1%	x	4%	x	4%
Cc1ccccc1CNC(=O)c1ccc(NC(=O)c2nsc3ccccc23)cc1	6.7µM*	x	x	x	x	x
COCCN(CCOC)Cc1c(O)ccc2c1O/C(=C\c1ccco1)C2=O	-5%	-1%	x	-2%	x	-2%
Cc1cc(O)cc2c1C(=O)/C(=C/c1ccco1)O2	12µM*	u	x	-2%[1.84 µM]	x	22%
CCCCOc1ccc(-c2nc(=S)[nH][nH]2)cc1	u	26%	15%	u	10µM*	30%
O=C(N/N=C/c1cccc(OC(=O)N2CCOCC2)c1)c1cccs1	9.5µM*	17%	-3%	19%	5%	3%
Cc1ccc(C2=NOC(=O)/C2=C\c2ccc(C)o2)cc1	u	18%	x	0%	x	u
O=C(Nc1cccc2cccnc12)c1cccc2ccccc12	u	-1%	1%	-6%	-23%	13%
Cc1ccc(/C=N/NC(=O)c2cccc(NC(=O)c3ccccc3Cl)c2)o1	17µM*	-2%	x	-2%	x	-4%
Cc1ccccc1Nc1nc(-c2ccccc2)c(C(=O)Nc2cccnc2)s1	15µM*	0%	-4%	2%	4%	-2%
Cc1ccc(NC(=O)Cn2c(=O)n(-c3ccc(C)cc3)c(=O)c3ccc(C(=O)NCc4ccccc4Cl)cc32)cc1	0%	x	x	x	6%	x
Fc1ccccc1Nc1nc2ccccc2o1	1.5µM*	0.71µM*	x	0.4µM*	x	2.1µM*
COc1ccc(-c2cc(=O)c3c(O)c(OC)c(OC)c(OC)c3o2)cc1OC	x	x	1%	x	12%	x
CCOC(=O)C1=C(Cc2ccc(C)cc2)C(=O)c2ccccc2C1=O	13µM*	-5%	-3%	-12%	-98%	4%
S=C(Nc1ccc(Cl)cc1)Nc1ccc2c(c1)OCCO2	11µM*	u	x	u	x	11%
COc1ccc(NC(=O)Nc2cccnc2)cc1	17µM*	24%	-25%	25%	24%	23%
